According to the supplement of paper PMC10338343:
± gives the standard deviation.

These sequences were tested on MILI (PIWIL2) piRISC loaded with piRNA #1 (26 nt) (assay: pre-steady-state target cleavage rate (min^-1); guide: piRNA #1 5'p-UGAGGUAGUAGGUUGUAUAGUAUCCA; MIWI and MILI are mouse PIWI proteins and EfPiwi is from a freshwater sponge; tags in brackets are library labels; higher = faster piRNA-guided slicing of the target). Settings: auxiliary factor: 500 nM mouse GTSF1.
How it was run: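 The pre-steady-state cleavage rate came from a burst-and-steady-state fit to pooled data from three Cleave-'n-Seq trials, in which uncleaved targets were sequenced and normalised to depth and to weakly complementary targets. Each reaction held 0.1 nM transcribed, DNA-blocked target RNA library and 1 nM active affinity-purified piRISC carrying one synthetic guide, with or without 500 nM GTSF1 partner protein, in HEPES–potassium acetate buffer at 33 °C for 0–8 or 0–960 min. k3 was capped at 0.0001 min^-1.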

Sequence	pre-steady-state target cleavage rate
GGAGACGAUACUAUAGCAACCUACUACCUCA	0.162 ± 0.013
GGAGACCUAUGUACUACAACCUACUACCUCA	0.00901 ± 0.0026
GGAGUGGAUACAAAACAACCUACUACCUCA	0.12 ± 0.0086
GGAGACCUAUGAUAUGAACCUAGCUACCUCA	< 0.0001
GGAGACCUUACAAAACAACCUACUACCUCA	0.00897 ± 0.0036
GGAGACCUUACUAUACACCUACUACCUCA	0.00774 ± 0.0034
GGAGACCUAUCUAUACAAUCUACUACCUCA	0.093 ± 0.0085
GGAGACCUAUCUAUACAACCUACUUGCUCA	0.109 ± 0.023
GGAGACCUAUGAUAUGUUCCUACACCUCA	< 0.0001
GGAGACCUAUGAUAUCAACCUACGUACCUCA	0.00296 ± 0.0024
GGAGACCUAUGAUUACAAGCUACUUCCUCA	0.0143 ± 0.0037
GGAGACCUUAGUAUACAACCUACUACGUCA	0.0155 ± 0.0047
GGAGACCUAUGAAUACAACCUACUACCUCA [g2:g18:cont:t1A]	0.00878 ± 0.0033
GGAGACGAUACUAUACAAGCUACUACCACA	0.311 ± 0.016
GGAGACCUUACUUUACAACCUACUACCACA	0.14 ± 0.018
GGAGACCUAUCUAUUCAACGUACUACCUCA	0.00945 ± 0.003
GGAGACCAUACUAUACAAGCUACUAGCUCA	0.0756 ± 0.022
GGAGUGGAUACUAUACUACCUACUUCCUCA	0.0121 ± 0.0027
GGAGAGGAUCCUAUACAACCUACUACCUCA	0.164 ± 0.025
GGAGACCUAUCUAUACAUCCUAGUACCUCA	0.0489 ± 0.012
GGAGACCUAUGUAUAGUUCCUACUACCUCA	0.00602 ± 0.0021
GGAGACCAUACAAUACAAGCUACUACCUCA	0.205 ± 0.016
GGAGACCUAACUAUACAUCCUACAACCUCA	0.246 ± 0.033
GGAGACCAUAGUAUACAACCUUCUACCUCA	0.0111 ± 0.0041
